# Counter-ions that a name gives are not always drawn.
# System: Haemophilus parainfluenzae
# Test: growth AUC normalised to DMSO control (fraction of control); higher = less growth inhibition, active = hit call of the paper
# Conditions: 20 µM;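 active = AUC significantly below DMSO controls by Student t-fit with adjusted P under 0.01; inactive = not significantly reduced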
# Outline: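 Three biological replicates were carried out, with OD578 read hourly for 24 h. Before inoculation at a starting OD578 of 0.01, pathogens were passaged anaerobically twice; plates were pre-reduced mGAM containing 20 μM compound and 1% DMSO, sealed with breathable membranes, and the Haemophilus parainfluenzae medium carried added hemin and NAD. Area under each growth curve was calculated by the trapezoidal rule up to the exponential-to-stationary transition and normalised to DMSO controls on the same plate.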
row,SMILES,growth AUC normalised to DMSO control
1,CCCCOC(=O)c1ccc(N)cc1 [Butamben],1 (inactive)
2,CN1CCC(=C2c3ccccc3CC(=O)c3sccc32)CC1 [Ketotifen fumarate],0.997 (inactive)
3,OC(c1cc(C(F)(F)F)nc2c(C(F)(F)F)cccc12)C1CCCCN1 (centres undefined) [Mefloquine hydrochloride],0.903 (inactive)
4,"Cc1c(O)c(=O)n(-c2ccccc2)n1C [Antipyrine, 4-hydroxy]",0.974 (inactive)
5,C[C@H](N)[C@H](O)c1cccc(O)c1 [Metaraminol bitartrate],0.968 (inactive)
6,NS(=O)(=O)c1cc2c(cc1Cl)N=CNS2(=O)=O [Chlorothiazide],1.01 (inactive)
7,CC(COc1ccccc1)N(CCCl)Cc1ccccc1 (centres undefined) [Phenoxybenzamine hydrochloride],1.01 (inactive)
8,CC[N+](CC)(CC)CCOc1cccc(OCC[N+](CC)(CC)CC)c1OCC[N+](CC)(CC)CC [Gallamine triethiodide],1.09 (inactive)
9,COc1cc2nc(N3CCN(C(=O)C4CCCO4)CC3)nc(N)c2cc1OC (centres undefined) [Terazosin hydrochloride],0.978 (inactive)
10,Cc1cc(C(=O)NNCc2ccccc2)no1 [Isocarboxazid],1.06 (inactive)
11,COCCOC(=O)C1=C(C)NC(C)=C(C(=O)OC(C)C)C1c1cccc([N+](=O)[O-])c1 (centres undefined) [Nimodipine],0.959 (inactive)
12,CCOC1O[C@H]([C@@H](COCc2ccccc2)OCc2ccccc2)[C@H](OCc2ccccc2)[C@H]1O (some centres undefined) [Tribenoside],0.941 (inactive)
13,CC(=O)OCC(=O)[C@@]1(O)CC[C@H]2[C@@H]3CCC4=CC(=O)CC[C@]4(C)[C@H]3[C@@H](O)C[C@@]21C [Cortisol acetate],1.02 (inactive)
14,COc1ccc2[nH]c([S+]([O-])Cc3ncc(C)c(OC)c3C)nc2n1 (centres undefined) [Tenatoprazole],0.978 (inactive)
15,CC(C)(C)NCC(O)COc1cccc2c1CCC(=O)N2 (centres undefined) [Carteolol hydrochloride],0.985 (inactive)
16,C[C@H](CCC(=O)O)[C@H]1CC[C@H]2[C@@H]3C(=O)C[C@@H]4CC(=O)CC[C@]4(C)[C@H]3CC(=O)[C@]12C [Dehydrocholic acid],0.972 (inactive)
17,CCc1c2c(nc3ccc(OC(=O)N4CCC(N5CCCCC5)CC4)cc13)-c1cc3c(c(=O)n1C2)COC(=O)[C@]3(O)CC [Irinotecan hydrochloride trihydrate],1 (inactive)
18,CCOc1ccc2ccccc2c1C(=O)N[C@@H]1C(=O)N2[C@@H]1SC(C)(C)[C@@H]2C(=O)O [Nafcillin sodium salt monohydrate],0.899 (inactive)
19,N[C@@H](Cc1ccc(O)c(O)c1)C(=O)O [Levodopa],1.02 (inactive)
20,CC(=O)N1CCN(c2ccc(OCC3COC(Cn4ccnc4)(c4ccc(Cl)cc4Cl)O3)cc2)CC1 (centres undefined) [Ketoconazole],1.03 (inactive)
21,C[C@@H]1[C@H](O)[C@@H](C)/C=C/C=C/C=C/C=C/C=C/C=C/C=C/[C@H](O[C@@H]2O[C@H](C)[C@@H](O)[C@H](N)[C@@H]2O)C[C@@H]2O[C@](O)(C[C@@H](O)C[C@@H](O)[C@H](O)CC[C@@H](O)C[C@@H](O)CC(=O)O[C@H]1C)C[C@H](O)[C@H]2C(=O)O [Amphotericin B],1.09 (inactive)
22,OCCOCCN1CCN(C(c2ccccc2)c2ccc(Cl)cc2)CC1 (centres undefined) [Hydroxyzine dihydrochloride],0.978 (inactive)
23,C1N2CN3CN1CN(C2)C3 [Methenamine],1.05 (inactive)
24,COc1ccc2c(c1)C(=O)N(CCc1ccc(S(=O)(=O)NC(=O)NC3CCCCC3)cc1)C(=O)C2(C)C [Gliquidone],0.998 (inactive)
25,Cc1cc(-n2c(=O)[nH]c(=O)n(C)c2=O)ccc1Oc1ccc(SC(F)(F)F)cc1 [Toltrazuril],0.954 (inactive)
26,CNCCc1ccccn1 [Betahistine mesylate],0.962 (inactive)
27,COc1cc(Cc2cnc(N)nc2N)cc(OC)c1OC [Trimethoprim],0.0255 (active)
28,OC(CCN1CCCC1)(c1ccccc1)C1CCCCC1 (centres undefined) [Procyclidine hydrochloride],0.962 (inactive)
29,CCC1NC(=O)c2cc(S(N)(=O)=O)c(Cl)cc2N1 (centres undefined) [Quinethazone],1.16 (inactive)

# Reference: the supplement of paper PMC12350171
